Inconclusive results are not listed. Active and inactive are the calls of the source.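 The calls were made as follows, unless noted: active = viability at or below 27.92% in each of two runs, the all-compound median minus 4 SD; inconclusive = no clear call, values can overlap the other calls; inactive = the rest.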
Experiments:
[1] = Her2 expression decrease, cell viability multiplex – SKBR3 breast tumor cells, AlphaScreen, ATP viability, primary screen (AID 461;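 active = Her2 level under about 52% in both replicate screens, with viability over 70% of control, limit read from the data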;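 as to Her2 level: lower value means less Her2 protein in the cells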;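 as to viability: percent of carrier control wells set as 100% viability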); settings: SKBR3 Her2 protein level, 18-24 h, measured here: SKBR3 viability, ATP luminescence, at 10 µM
[2] = biological target: Receptor tyrosine-protein kinase erbB-2 (Homo sapiens) (UniProt P04626); assay: as above; settings: 18-24 h, at 10 µM, stronger effect = lower value
Chain of Receptor tyrosine-protein kinase erbB-2 (Homo sapiens) (P04626 whole entry, looked up): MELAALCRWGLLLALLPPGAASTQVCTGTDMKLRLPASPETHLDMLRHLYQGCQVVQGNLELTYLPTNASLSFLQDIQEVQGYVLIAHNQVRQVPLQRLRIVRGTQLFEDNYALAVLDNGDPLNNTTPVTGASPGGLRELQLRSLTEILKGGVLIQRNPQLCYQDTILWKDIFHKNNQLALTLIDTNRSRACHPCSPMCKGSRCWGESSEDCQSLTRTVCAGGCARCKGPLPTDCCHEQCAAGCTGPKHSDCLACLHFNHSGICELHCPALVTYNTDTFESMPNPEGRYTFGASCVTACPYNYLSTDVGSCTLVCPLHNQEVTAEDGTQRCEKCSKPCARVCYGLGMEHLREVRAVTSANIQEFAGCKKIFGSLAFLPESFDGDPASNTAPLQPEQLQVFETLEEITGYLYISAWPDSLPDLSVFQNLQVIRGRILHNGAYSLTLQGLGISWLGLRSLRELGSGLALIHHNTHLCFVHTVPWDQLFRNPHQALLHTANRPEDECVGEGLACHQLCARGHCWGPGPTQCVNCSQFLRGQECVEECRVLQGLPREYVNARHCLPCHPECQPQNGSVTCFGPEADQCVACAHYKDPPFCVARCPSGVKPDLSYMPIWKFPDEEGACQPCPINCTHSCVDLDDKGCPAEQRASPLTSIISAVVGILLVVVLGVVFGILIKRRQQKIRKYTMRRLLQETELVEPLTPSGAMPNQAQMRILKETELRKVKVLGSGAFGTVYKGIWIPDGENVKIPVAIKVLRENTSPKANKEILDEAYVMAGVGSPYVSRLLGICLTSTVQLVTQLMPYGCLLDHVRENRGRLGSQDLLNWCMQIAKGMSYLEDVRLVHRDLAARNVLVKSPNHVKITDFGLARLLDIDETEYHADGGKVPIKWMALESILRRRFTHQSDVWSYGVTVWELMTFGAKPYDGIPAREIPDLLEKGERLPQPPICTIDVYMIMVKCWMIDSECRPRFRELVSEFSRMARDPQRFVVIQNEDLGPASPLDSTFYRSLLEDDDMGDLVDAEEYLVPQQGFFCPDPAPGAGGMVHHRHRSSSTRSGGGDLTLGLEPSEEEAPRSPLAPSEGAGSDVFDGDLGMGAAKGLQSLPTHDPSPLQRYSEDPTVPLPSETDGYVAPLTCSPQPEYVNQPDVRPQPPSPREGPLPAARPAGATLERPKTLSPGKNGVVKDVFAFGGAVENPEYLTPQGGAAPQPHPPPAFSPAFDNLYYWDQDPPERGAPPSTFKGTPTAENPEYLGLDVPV

[3] = reduced viability of SK-BR-3 breast cancer cells – cell-based, 24 h, human, pilot screen (AID 572;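 active = viability at or below 10% of carrier control in both of two separate runs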;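 also: compound exposure lasted between 18 and 24 h rather than exactly 24 h; 100% = carrier-treated control wells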); settings: SK-BR-3 viability, CellTiter-Glo luminescence, at 10 µM, stronger effect = lower value
[4] = HUVEC growth inhibition – cell-based, human, primary screen (AID 575;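 active = viability at or below 30% in both replicate assays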;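 also: 100% = median of untreated cell wells with 0.1% DMSO on each plate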); settings: HUVEC proliferation, CellTiter-Glo luminescence, 72 h; at 10 µM; stronger effect = lower value
[5] = H69AR cell proliferation blockers – human, duplicate replicates, primary screen (AID 580;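 active = viability at or under a set limit in both replicates, limit being median viability minus 3 SD, cut at about 48% in these data, passing the limit was not always enough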;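 also: 100% = mean luminescence of untreated wells and 0% = no signal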); settings: H69AR lung tumor cells viability, ATP luminescence, 72 h; at 10 µM; stronger effect = lower value
[6] = MRP1 drug-resistance reversers in H69AR cells – cell-based, doxorubicin co-treatment, pilot screen (AID 601;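 active = viability loss from added drug above about 55%, and viability with drug at most 40%, in both replicates, limit read from the data, passing the limit was not always enough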); settings: CellTiter-Glo, 72 h, at 10 µM; for differential viability (reversal): stronger effect = higher value
[7] = yeast transport mutant growth inhibition pilot in 384-well plates, post-Golgi transport modulator project (AID 636; in the data active = inhibition above about 31%); settings: absorbance 615 nm, about 18 h, stronger effect = higher value
[8] = growth suppression of yeast trafficking mutant, preliminary HTS, modulators of trafficking downstream of Golgi apparatus project, 1536-format plate, OD 615 nm (AID 637; in the data active = inhibition above about 30%); settings: yeast transport mutant growth, absorbance 615 nm, 18 h; stronger effect = higher value
[9] = S. cerevisiae growth inhibition in permissive medium (OD615), pilot counter-assay for S. cerevisiae lifespan shortening project, permissive growth control (AID 705;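 active = growth inhibition above 25% in both replicates, a cutoff set 3 SD above the mean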); settings: OD615, 24 h, at 10 µM, stronger effect = higher value
[10] = S. cerevisiae growth inhibition in restrictive medium, OD615, pilot screen, restrictive growth control, yeast lifespan reduction project (AID 706;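 active = growth inhibition above a set limit, 3 SD over mean compound inhibition, in both replicates, cut at about 43% in these data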;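 also: modified DeaD lifespan yeast strain shifted to restrictive glucose medium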); settings: OD615, 48 h, at 10 µM, stronger effect = higher value
[11] = doxorubicin toxicity protection in MRP-1 cells – H69AR cells, CellTiter-Glo, duplicate, MRP-1 activator project, pilot screen (AID 807;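 active = viability increase at or above a cutoff of the median across tested compounds plus 3 SD, cut at about 8.5% in these data, passing the limit was not always enough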;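 also: compound pretreatment 18-22 h then 72 h combined with doxorubicin; 0% = doxorubicin alone and 100% = vehicle without doxorubicin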); settings: H69AR viability with doxorubicin, CellTiter-Glo luminescence; at 10 µM; stronger effect = higher value
[12] = viability of HCT116 without oncogenic beta-catenin – human colon tumor cells, pilot screen (AID 823;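 active = cell viability at or below a set limit in both duplicate runs, the limit being the all-compound median minus 4 SD, cut at about 23% in these data, passing the limit was not always enough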;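 also: 0% = wells killed by 20 µM Hyamine and 100% = untreated DMSO cell wells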); settings: HCT116 beta-catenin knockout viability, CellTiter-Glo, 60 h; at 10 µM; stronger effect = lower value
[13] = viability of PTEN-null HCT116 cells – cell-based, HCT116 clonal line, CellTiter-Glo, pilot screen (AID 824); settings: HCT116 PTEN-deleted viability, 60 h, at 10 µM, stronger effect = lower value;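 also: 0% = 20 µM Hyamine control and 100% = vehicle cell control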
[14] = RAM pathway blockade in budding yeast – dse1pr::URA3 reporter, 5-FOA selection, pilot screen (AID 869;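 active = inhibition over a set limit, the all-compound mean plus 3 SD, in both replicate runs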;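 also: 0% = DMSO wells with no growth and 100% = 10 µM 1-NA-PP1 with full growth; RAM network block rescues cells from 5-FOA so hits raise OD615 growth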); settings: S. cerevisiae dse1pr::URA3 5-FOA growth, OD615, 2 d; at 10 µM; stronger effect = higher value; strain carries analog-sensitive mutant Cbk1 kinase
[15] = RAM signaling pathway blockade in yeast – S. cerevisiae, Pdr1DBD-CYC8 efflux-inhibited sensitized strain, primary screen (AID 1298;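 active = RAM network inhibition above 8.4% in each of two replicates, 3 SD over the compound average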;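 also: 0% = DMSO untreated cells without growth and 100% = 10 µM 1-NA-PP1 full growth; higher means more yeast growth rescued from 5-FOA killing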); settings: S. cerevisiae cbk1-as DSE1-URA3 strain, 5-FOA growth OD615, 2 d; at 50 µM; stronger effect = higher value
[16] = H69AR cells + 2 uM doxorubicin, measured here: viability with 2 uM doxorubicin, stronger effect = lower value
[17] = H69AR cells, compound alone cytotoxicity

Compound | viability [1] [%] | Her2 level [2] | viability [3] | viability [4] | viability [5] | differential viability (reversal) ([6]; H69AR cells + 2 uM doxorubicin) | viability [6, 16] [%] | viability [6, 17] [%] | inhibition [7] | inhibition [8] | growth inhibition [9] | growth inhibition [10] | viability increase [11] | viability [12] | viability [13] | inhibition [14] | RAM network inhibition [15]
CCn1cc(C(=O)NCCC2=CCCCC2)c(=O)c2cc(S(=O)(=O)N(C)C)ccc21 | 82.5 | 98.5% (inactive) | 82.5% (inactive) | 70.4% (inactive) | 71.7% (inactive) | 9.64% (inactive) | 62.1 | 71.7 | -4.67% (inactive) | -3.61% (inactive) | -14.2% (inactive) | -29.6% (inactive) | -4.4% (inactive) | 86.4% (inactive) | 72.6% (inactive) | 1.37% (inactive) | 1.83% (inactive)
CCN1C(=O)c2ccccc2S(=O)(=O)c2ccc(C(=O)NCc3cccnc3)cc21 | 95.5 | 114% (inactive) | 95.5% (inactive) | 85.6% (inactive) | 91.5% (inactive) | -0.065% (inactive) | 91.6 | 91.5 | 0.93% (inactive) | 8.5% (inactive) | -2.51% (inactive) | -4.21% (inactive) | -2.25% (inactive) | 93.4% (inactive) | 90.4% (inactive) | 0.65% (inactive) | 1.98% (inactive)
COC(=O)CCC(=O)Nc1ccc(OC)cc1 | 104 | 84% (inactive) | 104% (inactive) | 121% (inactive) | 85.1% (inactive) | -13.2% (inactive) | 98.3 | 85.1 | -6.22% (inactive) | 0.98% (inactive) | -2.88% (inactive) | -6.16% (inactive) | -1.06% (inactive) | 98.6% (inactive) | 101% (inactive) | 0.605% (inactive) | 2.52% (inactive)
COc1cccc(-n2c(SCC(=O)N3CCCC3)nc3c([nH]c4ccccc43)c2=O)c1 | 83 | 80.5% (inactive) | 83% (inactive) | 74.5% (inactive) | 76.1% (inactive) | -1.79% (inactive) | 77.9 | 76.1 | -5.2% (inactive) | -1.83% (inactive) | -8.48% (inactive) | -21.2% (inactive) | -6.23% (inactive) | 90.3% (inactive) | 85.7% (inactive) | 1.42% (inactive) | 7.87% (inactive)
CC1=C(C(=O)N2CCCCC2)C(c2cccs2)C2=C(CCCC2=O)N1 (stereo not drawn) | 100 | 174% (inactive) | 100% (inactive) | 96.7% (inactive) | 92.8% (inactive) | 1.19% (inactive) | 91.7 | 92.8 | 0.13% (inactive) | -5.67% (inactive) | -7.14% (inactive) | -3.55% (inactive) | -0.74% (inactive) | 98.1% (inactive) | 87% (inactive) | 1.4% (inactive) | -0.77% (inactive)
C=CCn1c(=O)n(CCOC)c(=O)c2sc3ccccc3c21 | 85 | 105% (inactive) | 85% (inactive) | 87.4% (inactive) | 86.8% (inactive) | -13.7% (inactive) | 100 | 86.8 | -0.53% (inactive) | 4.33% (inactive) | -13.3% (inactive) | -5.77% (inactive) | -4.03% (inactive) | 89.9% (inactive) | 86.7% (inactive) | 0.25% (inactive) | 1.71% (inactive)
COc1ccc(S(=O)(=O)Cc2ccc(C(=O)N3CCN(c4ccccc4)CC3)o2)cc1 | 72.5 | 115% (inactive) | 72.5% (inactive) | 104% (inactive) | 84.4% (inactive) | -1.7% (inactive) | 86.1 | 84.4 | -2.8% (inactive) | -7.5% (inactive) | -11.7% (inactive) | -18.9% (inactive) | -2.99% (inactive) | 88.8% (inactive) | 89.3% (inactive) | 0.76% (inactive) | 8.54% (inactive)
NC(=O)CN1C(=O)C(O)(CC(=O)c2ccccc2O)c2ccccc21 (stereo not drawn) | 92.5 | 95.5% (inactive) | 92.5% (inactive) | 92.1% (inactive) | 91.8% (inactive) | -5.2% (inactive) | 97 | 91.8 | -2.67% (inactive) | -1.17% (inactive) | 1.61% (inactive) | -10.4% (inactive) | -2.93% (inactive) | 94.8% (inactive) | 93.9% (inactive) | 1.52% (inactive) | 2.98% (inactive)
COc1ccc(CNC(=O)c2ccc(CN3CCOCC3)cc2)cc1 | 116 | 93.5% (inactive) | 116% (inactive) | 99.8% (inactive) | 92.1% (inactive) | 12.5% (inactive) | 79.6 | 92.1 | -4% (inactive) | 4.52% (inactive) | -8.78% (inactive) | -16.6% (inactive) | -0.28% (inactive) | 96.4% (inactive) | 105% (inactive) | 1.33% (inactive) | 0.16% (inactive)
Cc1ccc(-c2cc(C(=O)Nc3cc(C)on3)c3ccccc3n2)c(C)c1 | 77.5 | 99.5% (inactive) | 77.5% (inactive) | 96% (inactive) | 84.7% (inactive) | -5.17% (inactive) | 89.9 | 84.7 | -4.67% (inactive) | 3.67% (inactive) | -8.89% (inactive) | -8.38% (inactive) | -0.76% (inactive) | 87.4% (inactive) | 82.4% (inactive) | 1.68% (inactive) | 7.01% (inactive)
Cc1nc2sc(C(c3cccs3)N3CC(C)CC(C)C3)c(O)n2n1 (stereo not drawn) | 89.5 | 92% (inactive) | 89.5% (inactive) | 108% (inactive) | 95.2% (inactive) | 1.38% (inactive) | 93.8 | 95.2 | -0.27% (inactive) | 8.85% (inactive) | -11.2% (inactive) | -10.1% (inactive) | -2.1% (inactive) | 107% (inactive) | 95.2% (inactive) | 1.53% (inactive) | 5.64% (inactive)
CCOc1ccc2nc(N3CCC(C(=O)N4CCN(C5CCCCC5)CC4)CC3)sc2c1 | 83 | 83.5% (inactive) | 83% (inactive) | 98.6% (inactive) | 95.7% (inactive) | 8.46% (inactive) | 87.2 | 95.7 | -1.33% (inactive) | -4.1% (inactive) | -0.545% (inactive) | 8.85% (inactive) | -3.43% (inactive) | 55.6% (inactive) | 70.3% (inactive) | 1.22% (inactive) | 0.6% (inactive)
COc1ccc(NC(=O)NCCN2C(=O)C3C4C=CC(C4)C3C2=O)cc1 (stereo not drawn) | 96 | 91% (inactive) | 96% (inactive) | 100% (inactive) | 101% (inactive) | 3.28% (inactive) | 97.5 | 101 | -1.33% (inactive) | 0.33% (inactive) | -5.58% (inactive) | 10.4% (inactive) | -0.53% (inactive) | 99.1% (inactive) | 94.5% (inactive) | 1.5% (inactive) | -1.15% (inactive)
CCCCOc1ccc(-c2ncc(Cl)cn2)cc1 | 110 | 117% (inactive) | 110% (inactive) | 119% (inactive) | 93.9% (inactive) | 9.19% (inactive) | 84.8 | 93.9 | -4.94% (inactive) | 0.83% (inactive) | -14.9% (inactive) | -12.5% (inactive) | 3.52% (inactive) | 86.9% (inactive) | 96.8% (inactive) | 1.26% (inactive) | 3.37% (inactive)
COc1ccc(CCNC(=O)C2(C)CCC(=O)N2Cc2ccc3c(c2)OCO3)cc1OC (stereo not drawn) | 77.5 | 98% (inactive) | 77.5% (inactive) | 88.2% (inactive) | 92.8% (inactive) | 5.6% (inactive) | 87.2 | 92.8 | -2.69% (inactive) | -5.17% (inactive) | -13.9% (inactive) | -25.8% (inactive) | 0.26% (inactive) | 102% (inactive) | 97.5% (inactive) | 0.985% (inactive) | 1.36% (inactive)
CCN1CCN(C(CNC(=O)c2ccc3c(c2)OCO3)c2cccnc2)CC1 (stereo not drawn) | 89.5 | 93% (inactive) | 89.5% (inactive) | 86.4% (inactive) | 99.6% (inactive) | 9.62% (inactive) | 90 | 99.6 | -2% (inactive) | -6.23% (inactive) | -12.5% (inactive) | -4.73% (inactive) | 0.44% (inactive) | 104% (inactive) | 96.2% (inactive) | 1.35% (inactive) | 5.59% (inactive)
Cc1nc2ccccc2c2oc(C(=O)NCCCN3CCCC3=O)cc12 | 91 | 97.5% (inactive) | 91% (inactive) | 84.3% (inactive) | 91.8% (inactive) | 13.9% (inactive) | 77.9 | 91.8 | -5.73% (inactive) | -2.62% (inactive) | -0.475% (inactive) | -1.4% (inactive) | -1.47% (inactive) | 94.5% (inactive) | 96.8% (inactive) | 1.9% (inactive) | 6.62% (inactive)
COc1cccc(C2CC(c3c(Cl)cccc3Cl)n3nc(N)nc3N2)c1 (stereo not drawn) | 97 | 104% (inactive) | 97% (inactive) | 81.2% (inactive) | 83.6% (inactive) | 4.33% (inactive) | 79.3 | 83.6 | -4.53% (inactive) | -0.98% (inactive) | 4.74% (inactive) | 9.22% (inactive) | -0.07% (inactive) | 103% (inactive) | 91.4% (inactive) | -0.3% (inactive) | 6.92% (inactive)
CCOCC(=O)Nc1nc2c(s1)C(=O)CC(C)(C)C2 | 80.5 | 108% (inactive) | 80.5% (inactive) | 97% (inactive) | 83.7% (inactive) | -6.59% (inactive) | 90.3 | 83.7 | -7.73% (inactive) | 1.5% (inactive) | -16.7% (inactive) | -21% (inactive) | -2.68% (inactive) | 97.3% (inactive) | 93% (inactive) | 2.79% (inactive) | 0.05% (inactive)
